# HT1080 IDH1KD tx = qHTS for induction of synthetic lethality in tumor cells producing 2HG: qHTS for the HT-1080-IDH1KD cell line; HT-1080 IDH1 knockdown viability, ATP luminescence, 48 h; Potency, µM (titrated, usually from 46.1 µM), most hits filed as cytotoxic; 360,000 compounds, 2% hits; AID 686971, 2013
#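 % activity derives from luminescence (CellTiter-Glo), normalised to DMSO and no-cell wells. HT-1080-IDH1KD cells, 750/well, had 48 h compound exposure at 37 °C.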
# DT40 TDP1 no CPT = qHTS for Inhibitors of human tyrosyl-DNA phosphodiesterase 1 (TDP1): qHTS in cells in absence of CPT | DT40 Tdp1-/- hTDP1 cells, no CPT, ATP luminescence, 48 h | 420,000 compounds, 15% hits | Potency, µM (highest dose often 46.2 µM), most hits filed as inhibitors; note: nearly all actives have a fitted effect of over 55% in size
#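 Growth of hTDP1-complemented DT40 Tdp1-knockout cells is measured by ATP luminescence after at least 48 hr compound exposure at 37 °C, with DMSO substituting for the 20 nM CPT used in the parallel screen.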
# TDP1 cell CPT = qHTS for Inhibitors of human tyrosyl-DNA phosphodiesterase 1 (TDP1): qHTS in cells in presence of CPT. Potency, µM (titrated, usually from 46.2 µM), most hits filed as inhibitors. chicken DT40 Tdp1-/-;hTDP1 cells + 20 nM CPT, ATP luminescence, 48 h. 420,000 compounds, 12% hits; note: nearly all actives have a fitted effect of over 55% in size
#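 Chicken DT40 Tdp1-/- cells stably complemented with human TDP1 were seeded at 400 cells/well in medium containing 20 nM camptothecin, exposed to pin-transferred compounds, and grown at 37 °C for at least 48 hr. Viability was read as ATP luminescence.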
# IL1B secr inh = qHTS for Inhibitors of Inflammasome Signaling: IL-1-beta AlphaLISA Primary Screen. activity change, % at 57.5 µM. 360,000 compounds, 4.7% hits. THP-1 LPS/ATP IL-1B secretion, AlphaLISA, 16 h; stronger effect = lower value; in the data active = activity change below about -50%; inconclusive = mostly about -30% to -49%
#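 THP-1 cells pretreated 1 hr with compounds (up to 57.5 uM final), then stimulated with LPS (250 ng/mL final) plus ATP (1.25 mM final); secreted IL-1B measured by AlphaLISA after 16 hr, decreased signal indicating inhibition.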
# HT1080NT lethal = qHTS for induction of synthetic lethality in tumor cells producing 2HG: qHTS for the HT-1080-NT fibrosarcoma cell line; AID 686970, 2013; Potency, µM (top dose mostly 46.1 µM), hits mostly cytotoxic; 360,000 compounds, 1.6% hits; HT-1080-NT fibrosarcoma viability, CellTiter-Glo ATP luminescence, 48 h;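 note: NT is the 2HG producing partner of a matched IDH1 knockdown line; nearly all actives have a fitted effect of over 55% in size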
#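 HT-1080-NT fibrosarcoma cells (2HG-overproducing), 750 cells/well in RPMI with 5% FBS, dosed after 2 h and incubated 48 h at 37C. CellTiter-Glo luminescence normalized to DMSO and no-cell wells; concentration-response curves fitted and classed.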
# Hits are given with their value; i = inactive; ? = inconclusive; nt = not tested or not shown; [ ] = remark or other dose. The list is not random: actives were taken first. Their share in the collection is about 19%. Unless noted, calls come from the whole dose curve; as a rule, active = well fitted curve in the direction sought with a large enough effect; inconclusive = small, poorly fitted or top-dose-only effect, or another doubt; inactive = no such curve, though single readings can be large; an effect the other way counts as inactive or inconclusive.
SMILES,HT1080 IDH1KD tx,DT40 TDP1 no CPT,TDP1 cell CPT,IL1B secr inh,HT1080NT lethal
COc1cccc(NC(=O)CN(C)C(=O)CCCc2nc3ccccc3s2)c1,i,i,i,i,i
COc1cccc(CNC(=O)[C@@H]2CCCN2C(=O)[C@@H]2CCCN2C(=O)c2cccc(OC)c2)c1,i,i,?,i,i
CCN(CC)S(=O)(=O)c1nnc(NC(=O)COc2ccc(Cl)cc2)s1,nt,i,?,nt,nt
CCOc1ccc(Cl)cc1S(=O)(=O)N1CCC(C(=O)NCc2ccncc2)CC1,i,i,i,i,i
COc1ccc(/C=N/NC(=O)c2cccs2)c2ccccc12,?,8.2µM,?,i,i
CCC(=O)NNC(=O)Cc1c(C)n(C(=O)c2ccc(Cl)cc2)c2ccc(OC)cc12,i,i,i,i,i
CCc1cccc(NC(=O)c2cccc3c2C(=O)N(C2CCCCC2)C3)c1,i,18.4µM,?,i,i
CN(CC(=O)NCCC1=CCCCC1)S(=O)(=O)c1ccc2c(c1)c(=O)n(C)c(=O)n2C,i,?,8.2µM,i,i
O=C(CCn1c(=O)c2ccccc2n(Cc2ccccc2)c1=O)NCc1ccc2c(c1)OCO2,i,i,i,i,i
COc1ccc(S(=O)(=O)N2CCC[C@H]2C(=O)N2CCC[C@H]2C(=O)NCc2ccncc2)cc1C,i,i,i,-57.1,i
COC(=O)N/N=C\c1cc(Br)ccc1OCc1ccccc1,i,?,?,-73,i
COc1cc(C(C)=O)ccc1OCC(=O)Nc1cc(S(=O)(=O)N2CCOCC2)ccc1N1CCCC1,i,?,?,i,i
C[C@H](CO)N1C[C@H](C)[C@@H](CN(C)C(=O)Nc2ccc(F)cc2)Oc2ncc(-c3ccc(F)cc3)cc2C1=O,i,?,?,i,i
O=C(NCc1nc(-c2ccc(C(F)(F)F)cc2)no1)Nc1cc(Cl)cc(Cl)c1,?,11.6µM,10.3µM,-94.3,?
CCC(C)NC(=O)CCCn1c(=O)c2cccn2c2ccccc21 (stereo not drawn),nt,i,i,nt,nt
O=C(NCC(c1cccnc1)N1CCOCC1)c1cccc(Cl)c1 (stereo not drawn),i,i,i,i,i
O=C(O)c1cccc(NS(=O)(=O)c2cccc3nsnc23)c1,i,i,i,i,i
COc1cc(OC)c2c(-c3cccc(-c4ccoc4)c3)cc(=O)oc2c1,?,?,?,i,?
O=C(CSc1nnc(CNc2ccccc2)o1)c1ccc2c(c1)OCCO2,i[9.24 µM],?,?,-68,i
CC1=C(C(N)=O)C(c2ccc(C(C)C)cc2)n2nc(SCc3ccccc3F)nc2N1 (stereo not drawn),nt,i,i,nt,nt
Cc1ccc2c(c1)C(=O)C(=O)N2Cc1ccc(OCCC(C)C)cc1,nt,0.411µM,0.411µM,nt,nt
Cc1ccc2nc(CSc3nnc(NC(=O)COc4ccccc4F)s3)cc(=O)n2c1,nt,i,i,nt,nt
COC(=O)COc1cccc2c(=O)n(CC(=O)N3CCCCC3)ccc12,i,i,i,i,i
Cc1ccc2c(COC(=O)C3CSC4(C)CCC(=O)N34)cc(=O)oc2c1C (stereo not drawn),i,i,i,i,i
Cc1cc2occ(CC(=O)N(C)CC(=O)Nc3ccc(F)cc3)c2cc1C,i,?,12µM,?,i
SMILES,HT1080 IDH1KD tx,DT40 TDP1 no CPT,TDP1 cell CPT,IL1B secr inh,HT1080NT lethal
Cc1cccc(-n2c(C)c(C)c3c(N)ncnc32)c1,i,i,i,i,i
O=C(Nc1ccc(-c2nc3cccnc3s2)cc1)C1CCCO1 (stereo not drawn),i,21µM,23µM,i,i
CCOC(=O)c1c2c3c(cccc3[nH]c1=O)C(=O)c1ccccc1-2,i,i,i,i,i
CC(C)=NNc1nc2c(c(=O)[nH]c(=O)n2C)n1CCc1ccccc1,i,?,?,i,i
CN1CCN(C(=O)c2ccc3c(=O)n(Cc4ccc(Cl)cc4)c(=S)[nH]c3c2)CC1,?,?,20.6µM,i,?
COc1ccc(/C=N/Nc2nnc(C)n2N)cc1OC(C)=O,16µM,18µM,8.2µM,i,23µM
CC[C@]12c3[nH]c4ccc(Cl)cc4c3CCN1C(=O)[C@@H](CC(=O)NCCc1ccccn1)C[C@@H]2C(=O)N1CCN(C(=O)C2CC2)CC1,i,?,?,i,i
O=C(NCCC1=CCCCC1)C1CCCN(S(=O)(=O)c2cnc[nH]2)C1 (stereo not drawn),i,i,i,i,i
COc1ccc(CCNC(=O)c2ccc3nc(N4CCCCC4)sc3c2)cc1OC,i,20.6µM,18.4µM,i,i
COc1cc(/C=C(\C#N)c2nc3ccccc3[nH]2)c([N+](=O)[O-])cc1OCc1ccccc1,i,18.4µM,23.1µM,i,i
Cc1cc(-n2c(C)cc(C(=O)CN3C(=O)NC4(CCCCC4C)C3=O)c2C)no1 (stereo not drawn),i,?,i,?,i
C=CCn1c(SCC(=O)N2CCC(C)CC2)nc2c([nH]c3ccccc32)c1=O,i,?,?,i,i
CCCCN(C)CCNC(=O)c1nn(-c2ccc(OC)cc2)c(=O)c2c1c1ccccc1n2C,i,18.4µM,?,i,i
COc1ccc(C(=O)NCCNc2ccc([N+](=O)[O-])cc2)cc1,i,?,i,i,i
C/C(=N\NC(=O)C1(C)CC1(Br)Br)c1cccc(NC(=O)C2CCC2)c1 (stereo not drawn),i,26µM,18µM,i,i
COc1cc(/C=C/C(=O)N2CC(C)OC(C)C2)cc(OC)c1OC (stereo not drawn),i,i,i,i,i

# Screening data: PubChem BioAssay, National Center for Advancing Translational Sciences (NCATS)
